Source: PubChem (National Center for Advancing Translational Sciences (NCATS))
IL1B secr inh = qHTS for Inhibitors of Inflammasome Signaling: IL-1-beta AlphaLISA Primary Screen; AID 743279, 2014; activity change, % at 57.5 µM; 4.7% of 360,000 active; THP-1 LPS/ATP IL-1B secretion, AlphaLISA, 16 h; hits give low values; in the data active means activity change below about -50%; inconclusive means mostly about -30% to -49%
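THP-1 cells pretreated 1 hr with compounds (up to 57.5 uM final), then stimulated with LPS (250 ng/mL final) plus ATP (1.25 mM final); secreted IL-1B measured by AlphaLISA after 16 hr, decreased signal indicating inhibition.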
DT40 TDP1 no CPT = qHTS for Inhibitors of human tyrosyl-DNA phosphodiesterase 1 (TDP1): qHTS in cells in absence of CPT; DT40 Tdp1-/- hTDP1 cells, no CPT, ATP luminescence, 48 h; Potency, µM (doses to about 46.2 µM), actives largely listed as inhibitors; 15% of 420,000 active; further: nearly all actives have a fitted effect of over 55% in size
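Stably hTDP1-transfected Tdp1-null chicken DT40 cells were treated with library compounds minus camptothecin and grown for at least 48 hr at 37 °C, after which cellular ATP was quantified by luminescence.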
TDP1 cell CPT = qHTS for Inhibitors of human tyrosyl-DNA phosphodiesterase 1 (TDP1): qHTS in cells in presence of CPT. chicken DT40 Tdp1-/-;hTDP1 cells + 20 nM CPT, ATP luminescence, 48 h. Potency, µM (doses to about 46.2 µM), most hits filed as inhibitors. 12% of 420,000 active. AID 686979, 2013; further: nearly all actives have a fitted effect of over 55% in size
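Cell growth measured by CellTiter-Glo luminescence after a minimum 48 h, 37 C compound exposure with 20 nM CPT in Tdp1-knockout DT40 cells stably expressing hTDP1, seeded 400/well; qHTS titration format.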
TDP1 block = qHTS Assay for Inhibitors of Tyrosyl-DNA Phosphodiesterase (TDP1); recombinant TDP1, AlphaScreen DNA substrate cleavage; 0.28% of 350,000 active; Potency, µM (top dose mostly 130 µM), hits mostly inhibitors; Tyrosyl-DNA phosphodiesterase 1 (Homo sapiens), Q9NUW8; further: nearly all actives have a fitted effect of over 40% in size
Target sequence (Q9NUW8 whole entry, looked up): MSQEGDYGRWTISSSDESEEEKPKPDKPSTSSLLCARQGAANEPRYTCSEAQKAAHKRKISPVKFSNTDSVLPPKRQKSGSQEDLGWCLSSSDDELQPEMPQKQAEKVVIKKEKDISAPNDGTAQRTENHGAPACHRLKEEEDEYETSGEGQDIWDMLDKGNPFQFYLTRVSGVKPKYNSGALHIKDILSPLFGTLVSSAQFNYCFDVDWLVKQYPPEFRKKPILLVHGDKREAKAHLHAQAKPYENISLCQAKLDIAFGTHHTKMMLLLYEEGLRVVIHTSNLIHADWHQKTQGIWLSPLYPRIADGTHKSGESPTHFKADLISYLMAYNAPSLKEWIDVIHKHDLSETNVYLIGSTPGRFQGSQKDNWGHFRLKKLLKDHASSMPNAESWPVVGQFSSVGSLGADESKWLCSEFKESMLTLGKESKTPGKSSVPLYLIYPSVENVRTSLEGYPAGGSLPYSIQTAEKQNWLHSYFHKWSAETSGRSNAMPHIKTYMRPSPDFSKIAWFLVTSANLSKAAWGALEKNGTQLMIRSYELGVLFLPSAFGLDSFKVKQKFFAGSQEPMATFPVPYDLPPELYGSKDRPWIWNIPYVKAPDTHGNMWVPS
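Recombinant E. coli-expressed Tdp1 (1 nM) preincubated with compound 15 min at RT, then 5'-biotin/3'-phosphotyrosine-FITC DNA substrate (15 nM) added for 5 min. AlphaScreen beads (10 ug/ml) added, 10 min RT; tyrosine-FITC cleavage read as signal loss.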
TGFb inhibitor = qHTS for Inhibitors of TGF-b; HepG2 CAGA-GFP TGF-b/SMAD3 reporter, GFP fluorescence, 18 h; TGF-beta stimulated, 500 pg/mL final; 1.2% of 410,000 active; AID 588855, 2011; Potency, µM (titrated, usually from 46.1 µM), hits mostly inhibitors; further: nearly all actives have a fitted effect of over 65% in size
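First, reporter cells (HEPG2 CAGA-GFP) rested 2 h at 37 degrees C. Next, compounds were pinned in and TGF-beta added to 500 pg/mL final. After 18 h, GFP was imaged per cell and summed per well.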
HepG2 tox = qHTS for Inhibitors of TGF-b: Cytotox Counterscreen. 0.76% of 410,000 active. HepG2 CAGA-GFP viability, ATP luminescence, 18 h. Potency, µM (doses to about 46.1 µM), usual class: cytotoxic. AID 588856, 2011
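CellTiter-Glo luminescence gave cytotoxicity after 18 hours at 37 degrees C. The cells were HepG2 CAGA-GFP in 1% FBS DMEM, stimulated with 500 pg/mL TGF-beta after compound addition. %Activity was normalised to no-cell wells (complete cell-killing) and DMSO (no toxicity), and curves were fitted and classified.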
Of the large screens only hits and unclear results are named; the others gave an inactive call. Shown are actives, neighbours in structure and some others; about 18% of the full set was active somewhere. Unless noted, the call rests on the fitted dose curve; in most records, active means well fitted curve in the direction sought with a large enough effect; inconclusive means small, poorly fitted or top-dose-only effect, or another doubt; inactive means no such curve, though single readings can be large; an effect the other way counts as inactive or inconclusive.

Cc1cc(N2CCC(C(=O)Nc3ccc(Cl)cc3)CC2)n2nc(C)c(-c3ccc(Cl)cc3)c2n1	none (no result: IL1B secr inh)
COc1cc2c(cc1OC)C(C)N(C(=S)Nc1ccccc1)CC2 (configuration not stated)	DT40 TDP1 no CPT inconclusive
CN(C)S(=O)(=O)c1ccc(C(=O)NCc2nnc(SCC(=O)c3ccccc3)o2)cc1	DT40 TDP1 no CPT inconclusive
COc1ccccc1-c1cc2nc(-c3ccccc3)cc(N3CCN(C(=O)c4ccco4)CC3)n2n1	DT40 TDP1 no CPT 6.5µM, TDP1 cell CPT 12µM (no result: TDP1 block)
C/C(=N\NC(=O)c1c(Cl)c(C)nn1C)c1ccc(NC(=O)C2CCC2)cc1	DT40 TDP1 no CPT 0.37µM, TDP1 cell CPT 0.65µM
CCn1c(SCC(=O)OC(C)C)nnc1-c1ccccc1	IL1B secr inh -63.9
Cc1ccccc1NC(=O)C(=Cc1ccc(C(=O)O)cc1)C(=O)Nc1ccccc1C	IL1B secr inh -106, DT40 TDP1 no CPT 8.2µM, TDP1 cell CPT 9.2µM, TGFb inhibitor inconclusive
COc1ccc(-c2csc(N(C)C(=O)c3ccco3)n2)cc1	none (no result: TDP1 block)
CC1CCC2(CC1)NC(=O)N(CC(=O)Nc1sc3c(c1C(N)=O)CCC3)C2=O (configuration not stated)	TDP1 cell CPT inconclusive, TDP1 block inconclusive
Cc1cnc(NC(=O)Cc2ccccc2Cl)s1	DT40 TDP1 no CPT 3.3µM, TDP1 cell CPT 3.3µM
CCn1c(=O)cc(SCC(=O)N2CCC(C)CC2)c2ccccc21	IL1B secr inh -61.9, DT40 TDP1 no CPT inconclusive, TDP1 cell CPT inconclusive
O=C1CS/C(=N/N=C/c2ccccc2OS(=O)(=O)c2ccccc2)N1	DT40 TDP1 no CPT 1µM, TDP1 cell CPT 1µM
O=C(CCN1C(=O)/C(=C/c2ccc(F)cc2)SC1=S)NC1C=CS(=O)(=O)C1 (configuration not stated)	IL1B secr inh inconclusive, DT40 TDP1 no CPT 13µM, TDP1 cell CPT 13µM
Cn1c(=O)c2ccccc2n2c(CCl)nnc12	DT40 TDP1 no CPT 14.6µM, TDP1 cell CPT 11.6µM
Cc1ccc(NC(=O)C2C(=O)N(CCO)C3(C)CC2c2ccccc2O3)cc1 (configuration not stated)	none
O=C(NCC1OCCCN1S(=O)(=O)c1cc(F)ccc1F)C(=O)NC1CCCC1 (configuration not stated)	none
COc1ccc(N2CCN(C(c3nnnn3CCc3ccccc3)C(C)C)CC2)cc1 (configuration not stated)	DT40 TDP1 no CPT 18µM, TDP1 cell CPT 13µM
Cc1ccc(S(=O)(=O)NCC(=O)NC2CC2)cc1	none
Cc1ccc(C2CC(C(F)(F)F)n3nc(C(=O)Nc4c(C)n(C)n(-c5ccccc5)c4=O)cc3N2)cc1 (configuration not stated)	DT40 TDP1 no CPT inconclusive, TDP1 cell CPT inconclusive
COC(=O)CS	none (no result: IL1B secr inh, DT40 TDP1 no CPT, TDP1 cell CPT, TGFb inhibitor, HepG2 tox)
CC1CCN(CCCNC(=O)CCc2nnc3n(CCc4ccccc4)c(=O)c4ccccc4n23)CC1	IL1B secr inh inconclusive, DT40 TDP1 no CPT 16.4µM, TDP1 cell CPT inconclusive
